# This is a sample that favours compounds with a hit; in the whole collection about 5% have one here.
# PREPL inh: inhibitors of human prolyl oligopeptidase-like enzyme PREPL; Q4J6C6; recombinant PREPL, fluorescence polarization activity-based probe; inhibition, % at 5.96 µM; 320,000 compounds, 0.68% hits; AID 2751; in the data active = inhibition above about 43%;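 also: 0% = enzyme with DMSO and 100% = wells lacking enzyme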
# ALR inh: blocks human ALR sulfhydryl oxidase activity. purified ALR, DTT oxidation, H2O2 HRP-luminol luminescence. inhibition, % (test concentration not listed). 290,000 compounds, 3.8% hits;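 active = mean replicate inhibition above about 79%, with every replicate also reaching it, limit read from the data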
# CHT PAM: allosteric activators of human choline transporter CHT | CHT-expressing cells, membrane potential dye, choline EC20; stronger effect = higher value; LV-AA mutant CHT in HEK293 cells | 310,000 compounds, 0.49% hits | B-score at 10 µM | AID 488977 | Q9GZV3;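 active = initial fluorescence not abnormally high and integrated response B-score, plate-corrected, over 3 SD above library mean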
# Target sequence (Q9GZV3 whole entry, looked up): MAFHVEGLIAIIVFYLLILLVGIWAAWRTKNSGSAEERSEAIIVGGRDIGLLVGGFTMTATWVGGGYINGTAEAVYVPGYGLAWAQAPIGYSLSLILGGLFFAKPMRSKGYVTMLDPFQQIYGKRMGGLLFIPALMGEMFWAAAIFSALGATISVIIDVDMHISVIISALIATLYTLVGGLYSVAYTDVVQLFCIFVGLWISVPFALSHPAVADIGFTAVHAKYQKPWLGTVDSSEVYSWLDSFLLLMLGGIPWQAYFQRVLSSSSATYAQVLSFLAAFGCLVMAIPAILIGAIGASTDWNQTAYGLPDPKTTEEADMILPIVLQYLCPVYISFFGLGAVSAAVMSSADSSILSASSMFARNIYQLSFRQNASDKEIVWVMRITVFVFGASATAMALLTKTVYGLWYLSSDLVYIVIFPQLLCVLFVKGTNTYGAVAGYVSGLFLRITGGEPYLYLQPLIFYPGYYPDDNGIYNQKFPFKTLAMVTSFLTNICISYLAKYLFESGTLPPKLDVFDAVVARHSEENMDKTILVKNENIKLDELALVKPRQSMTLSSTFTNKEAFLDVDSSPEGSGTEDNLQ
# AI-2 QS mod: Vibrio harveyi AI-2 quorum sensing modulation | Vibrio harveyi JMH597 AI-2 luminescence/OD600 ratio, 9 h; stronger effect = lower value; strain lacks LuxN and CqsS sensors; 0 = neutral-control median | activity change, % at 7.5 µM | 300,000 compounds, 0.4% hits | AID 2094; in the data active = activity change below about -75%, passing the limit was not always enough;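 also: luminescence divided by OD600 gain over 9 h not by final OD600 alone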
# CHT inh: human CHT choline transport inhibition | 310,000 compounds, 0.86% hits | CHT-expressing cells, membrane potential dye, choline response; stronger effect = lower value | B-score at 10 µM | Q9GZV3 | AID 488975;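 active = B-score over 3 SD under the library average, and starting fluorescence ratio not unusually high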;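 also: choline stimulus applied at its EC90 after an EC20 pre-addition; B-score computed on integrated fluorescence ratio after choline addition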
# CHT inh conf: confirmation of human choline transporter CHT inhibitors; shares compounds with CHT inh; CHT-expressing cells, choline membrane potential dye; LV-to-AA substituted CHT, HEK293 cells; CHT activity remaining % of control (stronger effect = lower value), % at 10 µM; 2,400 compounds, 70% hits; AID 493221;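 active = choline transporter activity left, mean of duplicates at 10 µM, below buffer-only control mean minus 3 SD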;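 also: depolarization triggered by choline at its EC90 following an EC20 pre-addition; 0% = hemicholinium-3 full block and 100% = buffer-only control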
# HEK293 MPD ctr: CHT inhibitor counter-screen hit in parental HEK293 cells. shares compounds with CHT inh. membrane potential dye, choline response; active = decrease or increase beyond buffer ±3SD. membrane potential ratio readout (active if shifted either direction beyond buffer ±3SD; no single direction) at 10 µM. 2,400 compounds, 4% hits;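 also: parental cells lack the transporter so any hit is non-specific; ratio is peak minus trough fluorescence over baseline after EC90 choline challenge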
# * hit, by the source's call; i = inactive; ? = inconclusive; . = not tested or not shown.
SMILES,PREPL inh,ALR inh,CHT PAM,AI-2 QS mod,CHT inh,CHT inh conf,HEK293 MPD ctr
O=c1[nH]cc(N(CCO)CCO)c(=O)[nH]1,3.2,-5.7,i,15.1,i,.,.
COC(=O)c1cc(C(=O)OC)cc(N2C(=O)CC(NNC(=O)c3ccc(C)cc3)C2=O)c1 (stereo unspecified),2.2,5.3,i,3.0,-5.36*,i,i
COc1cccc(CN(C)C(=O)c2cc(COc3ccc4ncccc4c3)on2)c1,-6.5,.,i,34.5,-6.05*,i,i
O=C(CCN1CCOCC1)c1ccc2c(c1)OCCO2,4.3,49.5,i,29.7,-5.18*,i,i
COc1ccc(C(=O)N2CCCCCCC2)cc1OC1CCN(C(C)C)CC1,5.8,5.3,i,4.7,i,.,.
CC(C)(C)CC(C)(C)NCC(O)COc1c(F)cc(Br)cc1F (stereo unspecified),1.4,-4.2,i,16.2,-5.53*,60.1%*,-9.05*
Cn1c(=O)c2c(nc(SCC(=O)N3CCCCCC3)n2C)n(C)c1=O,18.6,.,i,5.7,-5.74*,i,i
Cc1csc(NC(=O)CCN2C(=O)c3ccccc3S2(=O)=O)n1,3.1,-13.8,i,17.3,-5.93*,69.3%*,i
NC(=O)CCCn1c(C(=O)c2cc(Cl)c(N)c(Cl)c2)c2ccc([N+](=O)[O-])cc2[n+]1[O-],24.4,-55.7,i,9.8,-8.81*,16.6%*,i
COc1ccc(/C=N/NC(=O)CCn2nc(C)cc2C)cc1,1.7,-16.6,i,16.9,i,.,.
CCCCOC(=O)c1ccc(NC(C)=O)cc1,-3.4,1.7,i,-9.1,i,.,.
NS(=O)(=O)c1ccc(NC(=O)Nc2ccc(S(N)(=O)=O)cc2)cc1,-3.1,-6.2,i,28.3,-12.5*,i,i
CCOC(=O)c1cc(NC(=O)c2ccoc2C)cc(C(=O)OCC)c1,-4.4,-4.8,i,21.7,-6.11*,39.6%*,i
O=C(N/N=C/c1ccc(O)c([N+](=O)[O-])c1)C1CC1(c1ccccc1)c1ccccc1 (stereo unspecified),5.2,-9.2,i,13.8,-9.34*,i,i
COc1ccccc1NC(=O)CNS(=O)(=O)c1ccccc1,5.8,-6.0,i,17.7,-5.72*,i,i
CCC1=NN2C(=N)/C(=C\c3ccc(SCc4ccco4)o3)C(=O)N=C2S1,-100.9,?,i,33.5,-5.25*,i,i
CC(=O)Nc1ccc(C(=O)Nc2ccc(S(=O)(=O)NCC3CCCO3)cc2)cc1 (stereo unspecified),2.6,-10.5,i,15.9,i,.,.
CCOc1ccc(C(=O)NCCc2ccccc2)cc1,14.8,.,i,15.2,i,.,.
CSCCC(NC(=O)c1ccccc1)C(=O)Nc1ccc(C)cc1 (stereo unspecified),-14.2,-3.0,i,0.8,-7.49*,70.0%*,i
CCN(CC)C(=O)C(C)OC(=O)COc1ccc(Cl)cc1C (stereo unspecified),19.2,-13.9,i,9.3,i,i,i
CCc1ccc2c(c1)C1(NN=C(c3ccc(C)cc3)S1)C(=O)N2 (stereo unspecified),18.2,12.6,i,-44.7,-5.87*,66.8%*,i
Cc1ccnc(NC(=O)c2ccc(S(=O)(=O)N3CCCC3)cc2)c1,-5.3,-1.9,i,10.4,i,.,.
O=C(c1ccc2ccccc2c1)N1CCN(c2ccc(O)cc2)CC1,18.4,.,i,6.0,i,.,.
COc1ccc(N2CCN(C(=O)CN3CCN(C(c4ccccc4)c4ccccc4)CC3)CC2)cc1,2.9,-6.8,i,14.9,i,.,.
Nc1ccc(Sc2ccccc2)nc1,0.4,3.9,i,48.9,i,.,.
SMILES,PREPL inh,ALR inh,CHT PAM,AI-2 QS mod,CHT inh,CHT inh conf,HEK293 MPD ctr
CCn1c(=O)cc(OCC(=O)NC(C)c2ccc3c(c2)OCCO3)c2ccccc21 (stereo unspecified),-10.2,-13.8,i,9.8,-9.49*,18.1%*,i
CCc1nnc(NC(=O)CSc2nnc(-c3ccccc3OC)n2-c2ccccc2)s1,-5.2,-6.1,i,14.4,-5.52*,40.8%*,i
COC(=O)C1=C(C)NC(=O)/C1=C\c1cc(C)n(-c2ccccc2C)c1C,3.1,8.8,i,28.9,i,.,.
C(=N\C(/N=C/c1ccco1)c1ccco1)/c1ccco1,17.8,-14.0,i,20.1,i,.,.
COc1cc(OC)cc(C(=O)OC(C)C(=O)NC2CCCc3ccccc32)c1 (stereo unspecified),0.9,.,.,.,.,.,.
CN1CCN(C(=O)CCN2C(=O)/C(=C/c3cccc(Br)c3)SC2=S)CC1,-10.3,-18.1,i,9.7,-5.2*,70.4%*,i
Cc1ccc(C)c(N=Cc2c(O)c3ccccc3oc2=O)c1,9.7,-7.4,i,3.7,i,.,.
COc1ccc(C(=O)N[C@H]2CCCCNC2=O)cc1OC1CCN(C(C)C)CC1,0.3,-3.4,i,6.3,-9.24*,34.1%*,i
CC(C)(C)c1ccc(NC(=O)c2cc[n+]([O-])cc2)cc1,1.1,.,i,13.0,i,.,.
CCOc1ccc(NC(=O)c2cc(C3CC3)nc3c2cnn3C(C)C)cc1OC,19.9,-3.3,.,.,.,.,.
Cc1noc(NS(=O)(=O)c2ccc(NC(=O)c3oc4ccc(Cl)cc4c3C)cc2)c1C,27.8,98.2*,i,7.3,-5.59*,59.4%*,i
O=C(CN1C(=O)S/C(=C\c2cccc(Cl)c2)C1=O)NCCCn1ccnc1,31.1,46.3,i,29.5,-5.85*,55.9%*,i
CNC(=O)c1ccc(Nc2nnc(-c3ccc(O)cc3)c3ccccc23)cc1,5.8,30.3,i,19.3,i,.,.
COc1ccc(-n2cnnc2SCC(=O)Nc2cc(S(=O)(=O)N3CCCCC3)ccc2C)cc1,2.4,.,i,9.2,-5.31*,53.1%*,i
Nc1ccc(C2(c3ccc(N)cc3)C(=O)Nc3ccccc32)cc1,6.0,39.3,i,18.8,-13.7*,-27.5%*,8.97*
O=C(OCC(=O)N1CCc2ccccc21)c1n[nH]c(=O)c2ccccc12,-3.0,-0.1,.,.,.,.,.
COc1ccc(OCC(=O)NCc2cccnc2)cc1,4.3,-5.6,i,16.5,i,.,.
c1ccc(OCCCc2nc(-c3ccncc3)no2)cc1,-3.2,-0.4,i,-49.8,i,58.8%*,-8.43*
FC(F)(F)c1cccc(-c2nc3nc(Cl)c(Cl)nc3[nH]2)c1,8.3,8.9,i,-17.4,-7.83*,49.5%*,i
COc1ccc(NS(=O)(=O)c2cccc(C(=O)NCC(c3ccco3)N3CCCCC3)c2)cc1 (stereo unspecified),-4.3,-1.9,i,15.5,-10.7*,0.3%*,i

# Assay outcomes (PubChem)
